Laboratory results as given in PMC7862700, “An all-to-all approach to the identification of sequence-specific readers for epigenetic DNA modifications on cytosine”.

Assays:
Test in all cases: DAPPL (digital affinity profiling via proximity ligation, sequencing); 10 mM Tris-HCl pH 7.5, 50 mM NaCl, 1 mM DTT, 4% glycerol, room temperature, 30 min; GST-TFs on glutathione beads, 16-mer random dsDNA library, 0.1% formaldehyde crosslink after washing; high values mean tight binding
HSF1 = HSF1 (Homo sapiens, UniProt Q00613 1-529); conditions: protein: recombinant; tags: N-terminal GST; chain copies: 3; dsDNA, one strand shown
In short: (§1)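 Binding signal is each hexamer's read frequency for a factor divided by its frequency in the tag-only sample. The factors were GST-fused human transcription factors from yeast, captured on glutathione beads, DNA-barcoded and pooled with that sample. Pools were incubated with 200 nmole of a random double-stranded 16-mer DNA library in Tris/NaCl/DTT/glycerol buffer at room temperature for 30 min, then washed, crosslinked with 0.1% formaldehyde, proximity-ligated with BsaI/T4 ligase (1 h, 37 °C), PCR-amplified and sequenced on an Illumina NextSeq500.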

ELK4 = target: T1, ELK4 (Homo sapiens, UniProt P28324-2 1-405); conditions: protein: recombinant; tags: N-terminal GST; dsDNA, one strand shown
T1 sequence: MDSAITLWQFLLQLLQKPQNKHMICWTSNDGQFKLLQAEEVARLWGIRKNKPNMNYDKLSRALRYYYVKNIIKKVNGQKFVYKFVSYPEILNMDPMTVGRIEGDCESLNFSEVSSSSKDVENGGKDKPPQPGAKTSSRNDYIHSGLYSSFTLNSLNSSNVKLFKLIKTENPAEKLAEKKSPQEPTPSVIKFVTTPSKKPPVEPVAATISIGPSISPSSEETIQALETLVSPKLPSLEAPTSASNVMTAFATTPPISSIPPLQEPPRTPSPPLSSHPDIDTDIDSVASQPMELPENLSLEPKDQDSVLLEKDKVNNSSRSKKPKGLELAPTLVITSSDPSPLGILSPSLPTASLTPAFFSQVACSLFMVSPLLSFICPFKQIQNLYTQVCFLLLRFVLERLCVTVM
In short: as §1

ETV2 = target: T2, ETV2 (Homo sapiens, UniProt O00321 1-342); conditions: protein: recombinant; tags: N-terminal GST; dsDNA, one strand shown
T2 sequence: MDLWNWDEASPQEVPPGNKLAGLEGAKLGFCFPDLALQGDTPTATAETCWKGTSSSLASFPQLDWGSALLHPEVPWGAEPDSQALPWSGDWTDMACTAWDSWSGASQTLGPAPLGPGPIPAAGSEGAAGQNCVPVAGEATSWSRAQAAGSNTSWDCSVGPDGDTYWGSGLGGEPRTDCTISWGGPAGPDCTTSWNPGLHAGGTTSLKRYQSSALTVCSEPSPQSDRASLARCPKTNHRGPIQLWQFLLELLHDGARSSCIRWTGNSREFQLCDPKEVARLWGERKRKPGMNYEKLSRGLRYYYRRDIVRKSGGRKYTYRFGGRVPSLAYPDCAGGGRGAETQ
In short: as §1

ETV7 = target: T3, ETV7 (Homo sapiens, UniProt Q9Y603 1-341); conditions: protein: recombinant; tags: N-terminal GST; dsDNA, one strand shown
T3 sequence: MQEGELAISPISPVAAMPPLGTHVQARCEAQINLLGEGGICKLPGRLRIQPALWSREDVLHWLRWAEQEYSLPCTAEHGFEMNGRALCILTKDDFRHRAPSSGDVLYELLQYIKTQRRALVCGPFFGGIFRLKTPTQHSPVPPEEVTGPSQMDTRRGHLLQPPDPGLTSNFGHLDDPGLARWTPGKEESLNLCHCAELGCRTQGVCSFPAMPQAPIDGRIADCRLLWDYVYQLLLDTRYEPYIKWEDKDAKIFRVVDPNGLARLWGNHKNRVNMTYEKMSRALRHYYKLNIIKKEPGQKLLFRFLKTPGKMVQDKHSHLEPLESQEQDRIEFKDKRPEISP
In short: as §1

ELK1 = target: T4, ELK1 (Homo sapiens, UniProt P19419 1-428); conditions: protein: recombinant; tags: N-terminal GST; dsDNA, one strand shown
T4 sequence: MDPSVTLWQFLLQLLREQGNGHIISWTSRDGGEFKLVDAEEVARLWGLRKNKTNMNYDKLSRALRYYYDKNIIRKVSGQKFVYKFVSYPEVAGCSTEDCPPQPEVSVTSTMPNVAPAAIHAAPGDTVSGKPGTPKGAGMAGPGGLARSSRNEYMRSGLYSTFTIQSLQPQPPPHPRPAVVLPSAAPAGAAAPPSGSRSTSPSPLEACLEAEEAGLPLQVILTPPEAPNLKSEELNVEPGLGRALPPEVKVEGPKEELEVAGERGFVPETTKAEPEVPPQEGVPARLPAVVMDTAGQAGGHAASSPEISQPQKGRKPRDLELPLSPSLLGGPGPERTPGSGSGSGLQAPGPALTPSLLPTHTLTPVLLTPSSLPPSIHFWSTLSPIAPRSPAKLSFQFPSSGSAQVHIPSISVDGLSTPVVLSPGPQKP
In short: as §1

GABPA = target: T5, GABPA (Homo sapiens, UniProt Q06546 1-454); conditions: protein: recombinant; tags: N-terminal GST; dsDNA, one strand shown
T5 sequence: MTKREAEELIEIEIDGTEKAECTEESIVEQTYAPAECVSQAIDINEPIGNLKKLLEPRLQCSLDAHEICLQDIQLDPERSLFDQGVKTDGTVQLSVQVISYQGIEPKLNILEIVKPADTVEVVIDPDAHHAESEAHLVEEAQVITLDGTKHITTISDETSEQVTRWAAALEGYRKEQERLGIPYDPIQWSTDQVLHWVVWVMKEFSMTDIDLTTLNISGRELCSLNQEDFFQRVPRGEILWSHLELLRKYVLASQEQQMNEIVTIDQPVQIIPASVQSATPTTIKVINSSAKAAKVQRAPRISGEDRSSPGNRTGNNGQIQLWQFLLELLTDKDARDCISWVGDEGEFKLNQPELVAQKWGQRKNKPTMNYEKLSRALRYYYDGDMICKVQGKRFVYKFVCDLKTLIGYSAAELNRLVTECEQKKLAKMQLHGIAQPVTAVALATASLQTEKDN
In short: as §1

ERG = target: T6, ERG (Homo sapiens, UniProt P11308 1-479); conditions: protein: recombinant; tags: N-terminal GST; dsDNA, one strand shown
T6 sequence: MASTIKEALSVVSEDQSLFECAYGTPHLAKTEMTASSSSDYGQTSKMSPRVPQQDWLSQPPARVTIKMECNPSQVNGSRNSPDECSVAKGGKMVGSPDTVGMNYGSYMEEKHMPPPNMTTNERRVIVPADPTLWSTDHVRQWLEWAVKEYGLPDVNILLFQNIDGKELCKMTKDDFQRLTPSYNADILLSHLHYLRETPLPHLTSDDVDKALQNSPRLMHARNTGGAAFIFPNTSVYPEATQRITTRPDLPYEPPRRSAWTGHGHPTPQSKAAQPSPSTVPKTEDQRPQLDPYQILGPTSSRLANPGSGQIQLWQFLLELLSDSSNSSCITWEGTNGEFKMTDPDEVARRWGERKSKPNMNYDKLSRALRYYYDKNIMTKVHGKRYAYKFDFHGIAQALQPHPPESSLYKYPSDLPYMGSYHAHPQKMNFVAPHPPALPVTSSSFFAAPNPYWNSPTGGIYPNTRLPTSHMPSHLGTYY
In short: as §1

EHF = target: T7, EHF (Homo sapiens, UniProt Q9NZC4 1-300); conditions: protein: recombinant; tags: N-terminal GST; dsDNA, one strand shown
T7 sequence: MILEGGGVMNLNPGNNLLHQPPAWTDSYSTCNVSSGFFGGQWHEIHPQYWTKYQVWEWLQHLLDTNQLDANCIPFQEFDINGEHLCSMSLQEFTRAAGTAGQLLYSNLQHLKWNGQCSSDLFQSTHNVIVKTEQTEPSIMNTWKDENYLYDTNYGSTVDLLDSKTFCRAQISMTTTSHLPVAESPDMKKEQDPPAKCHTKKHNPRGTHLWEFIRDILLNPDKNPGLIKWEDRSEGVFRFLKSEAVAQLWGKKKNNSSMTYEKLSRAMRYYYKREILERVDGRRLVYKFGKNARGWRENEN
In short: as §1

ELF4 = ELF4 (Homo sapiens, UniProt Q99607 1-663); conditions: protein: recombinant; tags: N-terminal GST; dsDNA, one strand shown
In short: as §1

CRX = CRX (Homo sapiens, UniProt O43186 1-299); conditions: protein: recombinant; tags: N-terminal GST; dsDNA, one strand shown
In short: as §1

Chain of HSF1 (Q00613 whole entry, the tested form may be a part): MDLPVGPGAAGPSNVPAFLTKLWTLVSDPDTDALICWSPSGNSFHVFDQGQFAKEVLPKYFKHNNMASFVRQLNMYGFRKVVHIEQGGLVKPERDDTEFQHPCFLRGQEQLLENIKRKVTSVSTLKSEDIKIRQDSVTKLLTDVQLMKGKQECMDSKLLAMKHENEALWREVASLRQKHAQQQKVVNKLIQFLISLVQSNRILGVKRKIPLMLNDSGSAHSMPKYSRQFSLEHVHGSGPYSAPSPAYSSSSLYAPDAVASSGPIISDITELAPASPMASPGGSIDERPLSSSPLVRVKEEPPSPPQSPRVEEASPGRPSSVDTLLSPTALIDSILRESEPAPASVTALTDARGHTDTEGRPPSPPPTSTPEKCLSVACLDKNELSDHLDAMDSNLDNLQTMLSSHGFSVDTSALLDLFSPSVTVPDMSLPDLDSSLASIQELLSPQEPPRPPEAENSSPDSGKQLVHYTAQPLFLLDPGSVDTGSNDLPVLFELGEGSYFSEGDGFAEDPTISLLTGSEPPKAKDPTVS
Chain of ELF4 (Q99607 whole entry): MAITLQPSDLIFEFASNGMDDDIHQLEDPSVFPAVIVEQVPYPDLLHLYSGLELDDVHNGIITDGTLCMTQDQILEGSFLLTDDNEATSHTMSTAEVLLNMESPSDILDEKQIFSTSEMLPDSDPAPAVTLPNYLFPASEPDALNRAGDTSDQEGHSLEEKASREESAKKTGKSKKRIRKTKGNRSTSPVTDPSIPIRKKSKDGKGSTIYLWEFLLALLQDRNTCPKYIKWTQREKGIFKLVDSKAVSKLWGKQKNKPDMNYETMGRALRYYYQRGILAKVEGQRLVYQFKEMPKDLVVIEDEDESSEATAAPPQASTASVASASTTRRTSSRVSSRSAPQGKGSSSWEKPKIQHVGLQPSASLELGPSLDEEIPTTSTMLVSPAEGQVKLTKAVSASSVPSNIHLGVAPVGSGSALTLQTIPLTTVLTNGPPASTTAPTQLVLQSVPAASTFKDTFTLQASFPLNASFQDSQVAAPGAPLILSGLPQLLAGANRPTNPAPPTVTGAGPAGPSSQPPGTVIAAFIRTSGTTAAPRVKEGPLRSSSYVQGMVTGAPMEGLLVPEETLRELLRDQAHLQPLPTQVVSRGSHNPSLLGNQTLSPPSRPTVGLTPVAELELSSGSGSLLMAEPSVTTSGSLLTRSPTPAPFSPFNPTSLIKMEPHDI
Chain of CRX (O43186 whole entry): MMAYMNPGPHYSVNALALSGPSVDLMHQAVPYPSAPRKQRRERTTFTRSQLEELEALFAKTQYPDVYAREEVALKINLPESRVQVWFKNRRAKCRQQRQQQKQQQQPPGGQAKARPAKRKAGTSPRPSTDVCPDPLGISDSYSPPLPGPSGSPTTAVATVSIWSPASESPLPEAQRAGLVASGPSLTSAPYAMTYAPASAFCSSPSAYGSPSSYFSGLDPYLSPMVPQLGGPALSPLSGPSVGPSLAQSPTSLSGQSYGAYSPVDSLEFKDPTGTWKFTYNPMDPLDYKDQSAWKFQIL

Row | Sequence | binding signal (HSF1) | binding signal (ELK4) | binding signal (ETV2) | binding signal (ETV7) | binding signal (ELK1) | binding signal (GABPA) | binding signal (ERG) | binding signal (EHF) | binding signal (ELF4) | binding signal (CRX)
1 | CGAAGT | 1.08 fold enrichment (6-mer frequency, TF over GST control) | 1 fold enrichment (6-mer frequency, TF over GST control) | 1.03 fold enrichment (6-mer frequency, TF over GST control) | 1.06 fold enrichment (6-mer frequency, TF over GST control) | – | – | – | – | – | –
2 | TCGGCT | 1.15 fold enrichment (6-mer frequency, TF over GST control) | – | – | 1.05 fold enrichment (6-mer frequency, TF over GST control) | 1.02 fold enrichment (6-mer frequency, TF over GST control) | 1.03 fold enrichment (6-mer frequency, TF over GST control) | 1.09 fold enrichment (6-mer frequency, TF over GST control) | 1.02 fold enrichment (6-mer frequency, TF over GST control) | 1.1 fold enrichment (6-mer frequency, TF over GST control) | 1.34 fold enrichment (6-mer frequency, TF over GST control)
